Results reported in PubChem BioAssay (NCI).
Compounds without any hit were thinned out: in the full panel of roughly 79,000, 15% have a hit. Cut-off read from the data, not from the text of the source: active = growth inhibition above about 70%; inactive = the rest. Where a SMILES comes first, the peptide text is derived from it. The star is where a group is joined. ONp = O=[N+]([O-])c1ccc(O*)cc1; Tos = Cc1ccc(S(=O)(=O)*)cc1

Experiments:
[1] = NCI Yeast Anticancer Drug Screen. Data for the rad50 strain (AID 155);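 note: 0% = growth of vehicle-only cultures of the same strain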; details: S. cerevisiae rad50 strain growth inhibition; at 50.0 µM; hits give high values
Method in brief: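 Inhibition values express reduced yeast growth in compound-treated cultures relative to vehicle-treated controls.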

[2] = NCI Yeast Anticancer Drug Screen. Data for the mec2-1 strain (AID 157); details: S. cerevisiae mec2-1 strain, at 50.0 µM, hits give high values
Method in brief: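 Using mec2-1 yeast: add compound, measure growth, express inhibition versus vehicle-treated cultures.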

[3] = NCI Yeast Anticancer Drug Screen. Data for the sgs1 mgt1 strain (AID 161);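 note: 0% = growth of cultures given vehicle only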; details: S. cerevisiae sgs1 mgt1 strain, at 50.0 µM, hits give high values
Method in brief: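 Percent growth inhibition was derived by comparing compound-exposed mutant yeast with vehicle-exposed cultures. The strain carries alterations in DNA damage repair.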

[4] = NCI Yeast Anticancer Drug Screen. Data for the cln2 rad14 strain (AID 165);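 note: 0% = growth equal to vehicle treated cultures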; details: S. cerevisiae cln2 rad14 strain, at 50.0 µM, hits give high values
Method in brief: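 Yeast strain cln2 rad14, bearing defects in cell cycle control and DNA repair, serves as the test system; values reflect growth inhibition compared with vehicle.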

[5] = NCI Yeast Anticancer Drug Screen. Data for the bub3 strain (AID 167); details: S. cerevisiae bub3 mutant strain, at 50.0 µM, hits give high values
Method in brief: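 Steps: expose the mutant yeast strain to compound; grow alongside vehicle-treated cultures; measure growth; express inhibition against the vehicle cultures.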

[6] = NCI Yeast Anticancer Drug Screen. Data for the mlh1 rad18 strain (AID 175); details: S. cerevisiae mlh1 rad18 strain growth inhibition; at 50.0 µM; hits give high values
Method in brief: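 Steps: expose repair-defective yeast to compound; measure growth; express inhibition against vehicle-treated controls.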

Measured: growth inhibition

CC1C=CC(O)[C@]2(CO)CC3(CCC12)OCCO3 (some centres not stated)
inactive: [1] -13.7% | [2] 3.95% | [3] -13.6% | [4] 17.6% | [5] -12.7% | [6] -16.3%

Cn1cc(Cc2ccc(-c3ccccc3)cc2)c(=O)c(Cc2ccc(-c3ccccc3)cc2)c1
inactive: [1] 30.6% | [2] 6.75% | [3] -2.9% | [4] 12.5% | [5] 3.9% | [6] 27.8%

CCCCCCCCCCCCC1CC(=O)OC1=O (configuration not stated)
inactive: [1] 3.65% | [2] -15.4% | [3] 13% | [4] 18.1% | [5] 32.5% | [6] -8.85%

Nc1ccc(C2NC=CN2)cc1
inactive: [1] -12.1% | [2] -7.65% | [3] -0.7% | [4] 29.8% | [5] -3.15% | [6] -1.65%

O=c1[nH]c2c(Br)cccc2c2ccccc12
inactive: [1] 43.1% | [2] 3.85% | [3] 11.8% | [4] -30.9% | [5] -14.5% | [6] 17.5%

COc1ccc(COC(=O)Nc2ccc([N+](=O)[O-])cc2)cc1
inactive: [1] -38.2% | [2] -3.6% | [3] -28.1% | [4] -5.3% | [5] -18.5% | [6] -12.2%

Cc1cc(O)c([N+](=O)[O-])cc1C
inactive: [1] -8.05% | [2] -1.85% | [3] -15.2% | [4] -1.75% | [5] 3.75% | [6] -3.55%

CCOC(C)(OCC)c1ccccc1
inactive: [1] -9.15% | [2] 20.6% | [3] -2.1% | [4] 23.5% | [5] 8.55% | [6] 29.4%

CN1CCCC2C3=CC=C4CC(O)CCC4(C)C3CCC21C (configuration not stated)
inactive: [1] 60.4% | [2] 21.5% | [3] 34.9% | [4] 14.5% | [5] 23.9% | [6] 35.5%

CNCCCC1c2ccccc2C=Cc2ccccc21
inactive: [1] 5.5% | [2] 2.9% | [3] 12.8% | [4] -1.7% | [5] 0.15% | [6] 11.8%

C=CCOCC(O)CO (configuration not stated)
inactive: [1] 32.5% | [2] -3.9% | [3] 29.8% | [4] 16.8% | [5] 10.1% | [6] 28.1%

CN(C)CCOc1c(Cc2ccccc2)ccc2cccnc12
inactive: [1] -1.65% | [2] 5.15% | [3] 3.05% | [4] -2.9% | [5] 1% | [6] 5.05%

CC1(C)CC(C2CC(C)(C)CC(C)(C)[C@H]2O)[C@@H](O)C(C)(C)C1 (some centres not stated)
inactive: [1] -17.3% | [2] -2.3% | [3] -2.1% | [4] -13.2% | [5] -25.8% | [6] -19.9%

COC(=O)c1ccccc1-c1ccccc1C(=O)OC
inactive: [1] 7.75% | [2] 18.1% | [3] 10.8% | [4] 25.8% | [5] 15.4% | [6] 13.7%

CN(C(=O)C1C2c3ccccc3C(c3ccccc32)C1C(=O)N(C)c1ccccc1)c1ccccc1 (configuration not stated)
inactive: [1] 29.4% | [2] 1.3% | [3] 22.4% | [4] -39% | [5] 1.1% | [6] 21.9%

CNc1ncc(-c2nnnn2-c2ccccc2)c(CN(C)C)n1
inactive: [1] -36% | [2] -3.05% | [3] -3.4% | [4] 5.1% | [5] -3.45% | [6] 25.2%

CCC(CO)(CO)[N+](=O)[O-]
inactive: [1] 10.2% | [2] -2% | [3] -20.5% | [4] 5% | [5] 16.8% | [6] 7.25%

CC(C)(C)OC(=O)NC(Cc1ccccc1)C(=O)N[C@H]1c2ccsc2/C(=N/O)[C@H]1O (some centres not stated)
inactive: [1] -9.2% | [2] -6.95% | [3] 3.8% | [4] 9.15% | [5] -4.85% | [6] 29.9%

O=C[C@@H](CO)O[C@H](C=O)c1c[nH]c(=O)[nH]c1=O
inactive: [1] -24.1% | [2] -13.2% | [3] -23.9% | [4] -10.5% | [5] -36.5% | [6] -54.5%

CCC1=NCCO1
inactive: [1] 5.85% | [2] 0.25% | [3] -2.1% | [4] 4% | [5] 28.1% | [6] -11.7%

O=C(Nc1nc(=S)c2c(ncn2CCO)[nH]1)c1ccccc1
inactive: [1] 4.95% | [2] -14% | [3] 8.6% | [4] 12.9% | [5] 4.7% | [6] -0.7%

O=C1CSC(=O)N1
inactive: [1] -24.3% | [2] -14.4% | [3] -0.2% | [4] -32.8% | [5] -38% | [6] -41.5%

CC1(C(=O)O)CCCC2(C)c3ccc(O)cc3CCC12 (configuration not stated)
inactive: [1] 37% | [2] 29.9% | [3] 61.2% | [4] -3% | [5] 61.1% | [6] 45%

CCOC1(c2ccccc2)c2ccccc2C(C)(C)c2ccccc21
inactive: [1] 0.8% | [2] 12.3% | [3] 42% | [4] 4.2% | [5] 14.9% | [6] -5.2%

O=C1C(CCCS)C(c2ccccc2)=NN1c1ccccc1 (configuration not stated)
inactive: [1] 54.9% | [2] 3.9% | [3] 18.4% | [4] -12.8% | [5] 0.45% | [6] 39%

COc1ccc2c(ccc3nc(C)[nH]c(=O)c32)c1
inactive: [1] 5.3% | [2] -5.35% | [3] 2.95% | [4] -30.2% | [5] -10.6% | [6] -6.3%

Cc1ccc(S(=O)(=O)NCC(=O)NCC(=O)Oc2ccc([N+](=O)[O-])cc2)cc1 (Tos-Gly-Gly-ONp)
inactive: [1] 52.7% | [2] 13% | [3] 42.2% | [4] 18.8% | [5] 2% | [6] 16%

COc1cccc(S(=O)(=O)c2c(C)cc(C)cc2C)c1
inactive: [1] -12.7% | [2] -12.6% | [3] -12.8% | [4] -42% | [5] 1.1% | [6] -12.8%

O=[N+]([O-])c1ccc(C[N+]2(CCC[N+]3(Cc4ccc([N+](=O)[O-])cc4)CCCC3)CCCC2)cc1
inactive: [1] -1.6% | [2] -18.2% | [3] -2.1% | [4] 10.7% | [5] 8.75% | [6] 2.3%

O=C(Nc1ccccc1C(=O)NCc1ccccc1)/C(=C/c1ccccc1)NC(=O)c1ccccc1
inactive: [1] 7.25% | [2] 6.9% | [3] -0.95% | [4] 4.05% | [5] 6.8% | [6] -34.7%

COc1ccc2c(c1)CC1=C2CCC2(C)C(=O)CC=C12 (configuration not stated)
inactive: [1] 11.7% | [2] -8.35% | [3] -7.65% | [4] 11.8% | [5] 4.5% | [6] 4.85%

CCOC1NC(=O)Oc2ccccc21 (configuration not stated)
inactive: [1] 4.2% | [2] 0.5% | [3] 8.1% | [4] 7.35% | [5] 10.9% | [6] -37.4%

O=C(NO)c1c(F)c(F)c(C(=O)NO)c(F)c1F
inactive: [1] -2.5% | [2] 7.05% | [3] 4% | [4] 11% | [5] 9.65% | [6] 2.1%

O=P(c1ccccc1)(c1ccccc1)c1ccccc1OCCOCCOc1ccccc1P(=O)(c1ccccc1)c1ccccc1
inactive: [1] -7.2% | [2] -3.75% | [3] 5.9% | [4] -16.8% | [5] 0.35% | [6] 13.9%

CCOC(=O)C(C)(C)C(=O)Nc1ccccc1
inactive: [1] 5.2% | [2] -7.6% | [3] -3.6% | [4] 24.9% | [5] 3.6% | [6] 5.7%

C1CCc2[nH]nc(-c3n[nH]c4c3CCCCC4)c2CC1
inactive: [1] 9.25% | [2] 3.35% | [3] 19.9% | [4] 9.95% | [5] 12.3% | [6] 18.5%

Fc1cccc2nc(-c3ccccc3)cc(OCc3ccccc3)c12
inactive: [1] 0.9% | [2] 8.3% | [3] -30.6% | [4] -1% | [5] 11.8% | [6] -3.4%

Nc1nc(N)c(NC(=O)CCCO)c(=O)[nH]1
inactive: [1] -3.95% | [2] -2.35% | [3] -13.3% | [4] 6.8% | [5] -23.8% | [6] -53%

N#CC(CN1CCCCC1)c1ccccc1 (configuration not stated)
inactive: [1] 5.4% | [2] 1.55% | [3] 5.2% | [4] -41.4% | [5] -8.75% | [6] 0.8%

O=C1c2cc(F)ccc2-c2c(F)cc(F)cc21
inactive: [1] 19.9% | [2] -6.4% | [3] -2.1% | [4] 40.5% | [5] -3.85% | [6] -8.8%

CC(=O)C1=CN(Cc2ccccc2)C(O)CC1C(N)=O (configuration not stated)
inactive: [1] 7.55% | [2] -12.6% | [3] 4.7% | [4] 10.8% | [5] 16.1% | [6] 1.3%

Cc1nn(C(=O)c2ccncc2)c2c1C(c1ccccc1[N+](=O)[O-])SC(N)=N2 (configuration not stated)
inactive: [1] 21.4% | [2] 6.15% | [3] 40.1% | [4] 26.1% | [5] 43.6% | [6] 18.9%
